Reference: PubChem BioAssay AID1259400 (National Center for Advancing Translational Sciences (NCATS), 2018)
Screen size: about 350,000 compounds; about 2,100 (0.6%) were called active. Another 1% or so got no clear call; they are omitted. For the sample, actives were picked, then their nearest neighbours and some compounds at random. A number with no mark means an inactive call.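 The calls were made as follows: active = activity change of -60% or lower, but not beyond a set lower limit; inconclusive = change between -60% and -40%, or beyond the set limit; inactive = change above -40%.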

What follows are molecules tested against Relaxin receptor 1 (Homo sapiens) (UniProt Q9HBX9) (assay: qHTS Assay for Antagonists of the Relaxin Receptor RXFP1). Details: HEK293-RXFP1, relaxin-stimulated cAMP HTRF, 30 min; at 57.5 µM; stronger effect = lower value.
From the text: The relaxin hormone is involved in the variety of biological functions in normal tissues and diseases. The role of relaxin is well-established in female reproduction and parturition, mammary gland and endometrial development, maintenance of myometrial quiescence during pregnancy. Relaxin signaling through its G protein-coupled receptor (GPCR) RXFP1 results in ECM remodeling through regulation of collagen deposition, cell invasiveness, proliferation and overall tissue homeostasis. […] Recombinant human relaxin (rhRlx) is currently being tested in clinical trials as a protective agent in congestive heart failure, in treating severe preeclampsia, and as an anti-fibrotic agent in various organs. […] Upon relaxin binding RXFP1 activation leads to the activation of adenylate cyclase (AC) via G?s. cAMP will activate PKA, which phosphorylates many signaling proteins. Thus, detection of cAMP increase is an easy and reliable indication of relaxin receptor activation. To screen for antagonists of the relaxin receptor, a HEK293T cell line stably transfected with RXFP1 was used. RXFP1 activation by relaxin in presence of various concentrations of tested compounds was assayed by changes in cAMP levels as detected with a time-resolved fluorescence energy transfer (TR-FRET) cAMP detection kit.
For the primary screening, we used HTRF(R) (Homogenous Time-Resolved Fluorescence) cAMP HiRange assay (Cisbio Bioassays, 62AM6PEJ). Presence of cAMP in the cell lysate disrupts binding between the Cryptate-labeled anti-cAMP and d2-labeled cAMP pair, leading to a decrease in TR-FRET signal. The libraries were screened at two doses (57microM and 11microM), followed by a confirmation of the hits at 7-point serial dilution in the range of final concentrations [57microM - 78nM]. Data were normalized to the controls for basal activity (buffer only) and 100% activity (5 nM porcine relaxin). The EC50 values were determined from concentration-response data modeled with the standard Hill equation. NCGC Assay Protocol Summary: HiHEK (Hawaiian HEK293 LGR7 stably transfected with human RXFP1) were grown in the following media: DMEM+10%FBS+Pen/Strep + Geneticin (1mg/ml). For the assay, the cells were seeded in DMEM+Pen/Strep (with no serum & selective antibiotics) at 2,100 cells/ 3microl/well with MultiDrop Combi dispenser (Thermo Scientific, Logan, UT) onto white tissue culture treated solid bottom1536-well plates (Greiner #789173-F) and allowed to attach/recover overnight at 37 degrees C, 5% CO2. Next, 23nl/well of compound solutions in DMSO were transferred into wells with a pintool (Kalypsis, San Diego, CA). […] EC80 (relaxin at 50pM final concentration) was dispensed to the rest of the plate except columns 1&2 which were used as a negative control (EC0, buffer only), 1microl/well also. The cells were stimulated by relaxin in the presence of compounds for 30 minutes at 37 degrees C, 5% CO2. The detection reagents were prepared individually by dilution in Lysis buffer (supplied with the assay kit) just prior to dispensing. 1microl/well of cAMP-d2 and 1microl/well anti-cAMP-Eu3+-Cryptate antibodies were added simultaneously with BioRAPTR FRDtrade mark Workstation (Beckman Coulter). The plates were incubated at ambient temperature for 30 minutes and, then, FRET signal was read on Envision plate reader (PerkinElmer, Waltham, MA), at wavelengths 340nm (excitation), 615nm & 665nm (emission of donor and acceptor channels respectively).
% is scaled to controls: 0 for no effect and ±100 for the full control effect.

Chain of Relaxin receptor 1 (Homo sapiens) (Q9HBX9 whole entry, looked up): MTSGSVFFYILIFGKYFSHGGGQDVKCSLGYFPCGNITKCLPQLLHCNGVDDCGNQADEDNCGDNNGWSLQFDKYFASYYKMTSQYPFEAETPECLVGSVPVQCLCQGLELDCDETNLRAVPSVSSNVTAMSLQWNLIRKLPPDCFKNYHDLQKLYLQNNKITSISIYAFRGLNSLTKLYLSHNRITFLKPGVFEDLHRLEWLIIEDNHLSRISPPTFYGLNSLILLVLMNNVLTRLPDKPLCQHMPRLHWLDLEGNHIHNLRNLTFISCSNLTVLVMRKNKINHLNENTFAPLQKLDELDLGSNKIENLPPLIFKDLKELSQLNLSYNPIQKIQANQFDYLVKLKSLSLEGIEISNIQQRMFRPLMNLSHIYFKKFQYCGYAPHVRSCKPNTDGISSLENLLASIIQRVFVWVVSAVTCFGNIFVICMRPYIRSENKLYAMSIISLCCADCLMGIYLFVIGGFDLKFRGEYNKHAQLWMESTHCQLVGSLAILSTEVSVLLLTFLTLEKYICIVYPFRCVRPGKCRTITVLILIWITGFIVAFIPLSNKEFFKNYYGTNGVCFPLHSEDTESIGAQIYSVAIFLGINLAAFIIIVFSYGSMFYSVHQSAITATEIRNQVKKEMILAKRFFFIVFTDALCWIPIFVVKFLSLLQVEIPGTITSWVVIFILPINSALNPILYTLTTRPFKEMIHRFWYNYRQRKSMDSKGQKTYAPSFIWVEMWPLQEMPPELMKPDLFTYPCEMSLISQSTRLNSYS

Row | SMILES | activity change, negative = inhibition
1 | Cc1ccc(-n2ncc3c(NCCCn4ccnc4)ncnc32)cc1Cl | -9.38%
2 | Cc1cccc(N2CCN(c3c(CN4CCCC4)c(=O)oc4ccccc34)CC2)c1C | -2.93%
3 | CCOc1ccc(N(C(=O)c2snc(C(N)=O)c2N)C(C(=O)NCC2CCCO2)c2c[nH]c3ccccc23)cc1 (stereo not drawn) | -6.04%
4 | Cc1cc(C)cc(NC(=O)CSc2nc3nccnc3c(=O)n2CCc2c[nH]c3ccccc23)c1 | 4.86%
5 | COc1ccc(CNC(=O)CCn2cccc2)cc1 | -6.31%
6 | COc1ccc(S(=O)(=O)NCC(c2ccc(N(C)C)cc2)N2CCc3ccccc32)cc1OC (stereo not drawn) | -3.43%
7 | O=C(NCCS(=O)(=O)N1CCN(c2ccc(F)cc2)CC1)c1ccccc1Br | -4.07%
8 | N/C(=N\OC(=O)c1ccc([N+](=O)[O-])cc1)c1ccccn1 | 8.07%
9 | Cc1cccc(N2CCN(C3=C(c4ccccc4)C(=O)c4ccccc43)CC2)c1C | -0.811%
10 | COc1ccccc1Nc1c2c(nc3ccc(NC(=O)/C=C/c4cc(OC)c(OC)c(OC)c4)cc13)CCCC2 | 5.51%
11 | COc1cccc2sc(N(CCCN(C)C)C(=O)C(c3ccccc3)c3ccccc3)nc12 | -77.3% (active)
12 | Clc1ccc(CSc2nncn3c2cc2occc23)cc1 | -27.8%
13 | Cc1ccc(-n2nc(CO)c(C(=O)NCCc3ccccc3)n2)cc1 | -19.5%
14 | Cc1cccc(NC(=O)Nc2ccc3c(c2)OCO3)n1 | 6.53%
15 | COc1ccc(Cl)cc1N(CC(=O)N/N=C/c1ccc(OCC(N)=O)cc1)S(C)(=O)=O | -77.6% (active)
16 | COc1ccccc1C(=O)Nc1c(C(=O)N(C)Cc2ccccc2)sc2nc(C)c(Cl)c(C)c12 | -8.81%
17 | COc1ccc(N2CCN(C(=O)CNC(=O)c3ccc(Br)o3)CC2)cc1 | -3.36%
18 | Cc1cccc(NC(c2cccc(F)c2)c2ccc3ccc(C)nc3c2O)n1 (stereo not drawn) | -1.75%
19 | CC(C)(C)c1ccc(S(=O)(=O)Nc2ccc(O)c(Sc3nc4ccccc4s3)c2)cc1 | -31%
20 | Cc1ccc(Nc2c(-c3ccc(N(C)C)cc3)nc3nc[nH]n23)cc1 | -4.77%
21 | Cc1ccc(CN2CCc3nc(N4CCN(C)CC4)ncc3C2)cc1 | -7.68%
22 | CC(C)Cn1c(=O)c2ccccc2n2c(CCC(=O)N3CCN(c4cccc(Cl)c4)CC3)nnc12 | -87.5% (active)

Row | SMILES | activity change, negative = inhibition
23 | Cc1ccccc1N/C(SCc1ccc(Cl)cc1)=C(/C#N)C(N)=O | -65.6% (active)
24 | O=C(NNC(=O)C1CCC1)c1ccccc1 | -1.83%
25 | O=C(Nc1c(C(=O)N2CCN(c3ccc(F)cc3)CC2)oc2ccccc12)c1ccco1 | -14.5%
26 | CCCNC(=O)CCC(=O)N1Cc2ccccc2Oc2ncccc21 | -2.12%
27 | CCOC(=O)c1c(S(=O)(=O)NCC(=O)Nc2ccc(Cl)c(C(F)(F)F)c2)c(C)n(C)c1C | -8.26%
28 | O=C(NNC(=O)C1CCN(c2ncccn2)CC1)c1ccccc1 | 0.68%
29 | COc1cccc(NC(=O)CSc2nnc(-c3cccnc3)o2)c1 | -83.2% (active)
30 | Cc1nnc(N/N=C/c2ccccn2)[nH]c1=O | 5.71%
31 | CCC(=O)Nc1ccc(C)cc1-c1nc2ccccc2n(Cc2ccccc2)c1=O | -2.19%
32 | COC(=O)c1cc(Cl)c(NC(C)=O)cc1OC | -14.6%
33 | CC(=N\NC(=O)c1cc(Br)ccc1O)/C(=N/O)C(=O)Nc1ccccc1 | -80.9% (active)
34 | CCOC(=O)c1c(NC(=O)CSc2nccc(=O)[nH]2)sc(C)c1C | -91.3% (active)
35 | Cc1cc(NC(=O)CSc2nnc(-c3ccc(Cl)s3)o2)no1 | -21%
36 | COc1ccc(OC)c(CNC(=O)CN2C(=O)CCn3nc(-c4cn(C)c5ccccc45)cc32)c1 | -2.73%
37 | CCCCN1C(=O)C(C)=C(C)C1OCCc1ccc(OC)c(OC)c1 (stereo not drawn) | -1.03%
38 | N#CCSc1nc2c(c(=O)n1Cc1ccccc1)C1(CCCC1)Cc1ccccc1-2 | -9.93%
39 | O=C(CSc1nccn1C1CCCC1)Nc1cc(C(F)(F)F)ccc1Cl | -72.3% (active)
40 | CCOc1ccc(-c2cc3c(=O)n(CC(=O)NCc4ccc(OC)cc4)ccn3n2)cc1 | 4.95%
41 | O=C(NCCCN1CCN(c2cccc(Cl)c2)CC1)c1nnc(Cc2ccc(F)cc2Cl)o1 | -19.5%
42 | COc1ccc(CCC(=O)NCCc2csc(-c3ccc(Cl)cc3)n2)cc1 | -21.7%
43 | O=C(N/N=C/c1ccco1)c1csc2c1CCCC2 | -11.1%
